molecular target: CLN5; experiment: pooled miR-30 sensor sort-seq; sequence = guide strand; settings: shRNA
Further: reference of the scale not given here.

| Sequence | sensor-assay potency score (higher = more potent) |
| --- | --- |
| ATGTTCTTGAACTCTGCTCCAA | -1.05 |
| TTAACTTTATGCACCAAGGAAG | -0.963 |
| TTTGGTTGAACATGTTTCCTGA | 0.362 |
| TTTCCTTCCAGTGAACATCATC | -0.843 |
| TTCAATGTCATCATCACCCTCC | 0.818 |
| TAGGTAAAAACCAATATTCAAA | -1.15 |
| TTCTTGTATAGTTGGTTTCTAT | -0.695 |
| TATAGTTGCTACTTGAACTAAT | -0.263 |
| TTGACAATAAGGATCAGGTTTT | -0.121 |
| TATAAAACAAATAGAACTGTTT | -0.137 |
| TTTAACTTTATGCACCAAGGAA | -0.689 |
| TTCATTGTCCTGTTTCACCCAC | 0.245 |
| TACATAACTGATATGAACCATA | -0.617 |

molecular target: CLRN3; experiment: as above; settings: shRNA

| Sequence | sensor-assay potency score (higher = more potent) |
| --- | --- |
| TTGTCCAGAGAAGCTAACCAGT | -1.23 |
| TTTGAATACCACACAGACCAGC | -1.01 |
| TAAAGCATTTGGAACAACTCTT | 0.169 |
| TTCAGTATCTCTAAAACTGCAA | -0.132 |
| TATATTTAGAAGAATGACGAGC | -0.483 |
| TTACCATGCTGAATTGTCCAGA | -0.037 |
| TAAAACTGCAAACTTTTTCTTT | -0.472 |
| TAAGTGATGAAAATGCTCCCAT | 0.574 |
| ATTTGGAACAACTCTTCGGAGA | -1.11 |
| TCTCTAACAGCAATCGTACTGG | -0.178 |
| TCTAACAGCAATCGTACTGGTG | -0.061 |
| TTGAAGCAGAGTCTCTAACAGC | -0.854 |

molecular target: CMAS; experiment: as above; settings: shRNA

| Sequence | sensor-assay potency score (higher = more potent) |
| --- | --- |
| TATATATATATCACAAACCAAA | -1.7 |
| TTCATCTACAACTGCTAGCTTG | -0.562 |
| TAGTGAGGTAGAGCTGTCTTTT | -0.742 |
| TCATCTACAACTGCTAGCTTGT | -0.405 |
| TACATTTGCAAATGTATCCAAC | -0.636 |
| TTTCACTCCATCGAAACTGATG | -0.871 |
| TACAACTGCTAGCTTGTCTGAT | -0.274 |
| TTCTTTAATAAACTTATCCCAA | -0.589 |
| TTCGATGAACTTGTGCACCAAA | -0.973 |
| TAGAGCTGTCTTTTGAAACTTC | 0.56 |
| TTTAGCTGGATTTAAATTCAGA | -0.846 |
| TTTGAAACTTCAGAACTTCTTC | 0.8 |

molecular target: CMIP; experiment: as above; settings: shRNA

| Sequence | sensor-assay potency score (higher = more potent) |
| --- | --- |
| TAAACTGCAGAGACTCTTCATG | 0.214 |
| TTTTTGGTCTTGTAACAGGAGC | -1.29 |
| TTTTTTGGTCTTGTAACAGGAG | -0.0686 |
